PubChem BioAssay AID743402 (Broad Institute, 2014)
Out of some 1,200 compounds screened, about 140 (12%) were called active.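 Rule for the calls: active = fitted curve falls past -35% activity change at a dose under twice the top valid dose, in every replicate test; inconclusive = replicate tests disagree on the call; inactive = the rest, including activity in the opposite direction.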 Only a sample is shown.

Test: restoration of mutant CFTR halide transport – FRT cells, YFP quenching, cherry-pick, dose response (AID 743402);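 note: compounds act as correctors raising surface CFTR-F508del before acute activation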
Conditions: FRT CFTR-F508del YFP iodide quenching, 24 h, channel opened with forskolin and a potentiator; series mostly up to 26 µM

Activity change, negative = more quenching (active), inactive:
OC[C@@H]1CN(Cc2ccc(-c3ccccc3)cc2)C[C@H](n2cnc3c(NC4CC4)ncnc32)O1
COc1ccccc1NC(=O)CSc1ccc(-c2ccccn2)nn1
COc1ccccc1N=C1SC(C(=O)Nc2cccc(Cl)c2Cl)C(N)=C1C(N)=O (centres undefined)
CC(C)C[C@H]1CN([C@@H](Cc2ccc(O)cc2)CN2CCC[C@H]2CN2C(=O)C(=O)NC[C@@H]2Cc2ccccc2)C(=O)C(=O)N1CC1CCCCC1
CCC(=O)N1CC2(CCN(Cc3ccc(Cl)cc3)CC2)c2c(n(C)c3cc(OC)ccc23)[C@H]1CO
COC(=O)C1=CN(c2ccc(OC)cc2OC)C(N)=C(C#N)C1c1ccccc1F (centres undefined)
CCCC(=O)NC(c1ccc(Cl)cc1)c1ccc2cccnc2c1O (centres undefined)
Cc1cccc(NC(=S)N/N=C/c2cccc(O)c2)c1C
Cc1cnc(NC(=O)c2ccc3c(c2)OCCO3)s1
Cc1cc(Br)cc(/C=N/NC(=O)c2ccc3c(c2)OCO3)c1O
O=C(Cc1ccc(Br)cc1)NCc1ccccc1
Cc1nc(N)[nH]c(=O)c1CCCNS(=O)(=O)c1ccc([N+](=O)[O-])cc1
CC(C)CN(CCCNC(=O)CN1C(=O)CSc2ccc(S(=O)(=O)N3CCOCC3)cc21)CC(C)C
CCN(CC)C(=O)c1oc2ccc(S(=O)(=O)N3CC(C)CC(C)C3)cc2c1C (centres undefined)
O=C(N=Nc1c(O)[nH]c2ccc(Br)cc12)c1ccccc1-n1cccc1
Cn1cccc1/C=C1\SC(=Nc2cccc(O)c2)NC1=O
Cc1ccc(C2NC(=O)c3ccccc3N2)c(C)c1 (centres undefined)
Cn1cc(C(=O)N/N=C/c2ccc3c(c2)OCO3)c2ccccc21
COc1cc(OC)c2c(-c3cccc(-c4cccc(N)c4)c3)cc(=O)oc2c1
CC(C)Nc1ccc(Nc2ccnc3cc4ccccc4cc23)cc1
CN1c2ccc(-c3ccc(F)cc3)cc2[C@H]2[C@H](CCN2S(=O)(=O)c2cccc(F)c2)[C@@H]1CO
CCCNC(=O)N1CC2(CN(S(=O)(=O)c3cccc(OC)c3)C2)c2c(n(C)c3cc(OC)ccc23)[C@H]1CO
Cc1cccc(S(=O)(=O)N2C[C@H]3[C@@H](c4ccccc42)[C@H](CO)N3CC2CCCC2)c1
COc1ccc(-c2ccc3c(c2)[C@H]2[C@H](CCN2S(=O)(=O)c2ccc(OC)cc2)[C@H](CO)N3C)cc1
Cc1ccccc1S(=O)(=O)N1C[C@@H]2N[C@H](C1)C2c1ccc(-c2cccc(C#N)c2)cc1 (some centres undefined)
COc1cccc(-c2ccc([C@H]3[C@@H](CO)N(C(=O)c4ccccn4)[C@H]3C#N)cc2)c1
Cc1ccc(C)c(C2NC(=O)c3ccccc3N2)c1 (centres undefined)
COC(=O)CSC1=C(C#N)C(c2ccc(C)o2)CC(=O)N1 (centres undefined)
COc1ccccc1CNC(=O)Nc1nc(C(N)Cc2ccc(Cl)cc2)cs1 (centres undefined)
CN(C)CCCN(C(=O)c1ccco1)c1nc(-c2ccc(Cl)cc2)cs1
O=C(CCc1ccccc1)NCC(c1ccco1)N1CCc2ccccc21 (centres undefined)
CCOC(=O)c1oc2ccc(S(=O)(=O)n3nc(-c4ccccc4)cc3N)cc2c1C
Cc1ccc(C(=O)N/N=C/c2cc(Br)ccc2O)cn1
Cc1ccc(-c2ccc3c(c2)O[C@H](CN(C)Cc2ccccn2)[C@@H](C)CN([C@@H](C)CO)S3(=O)=O)cc1
O=[N+]([O-])c1ccc(N=Nc2c(Cl)cc(O)cc2Cl)cc1
COc1ccc(OC)c2[nH]c(C(=O)N/N=C/c3ccccc3O)cc12
Cc1ccc(-c2ccc3c(c2)O[C@@H](CN(C)Cc2ccccn2)[C@H](C)CN([C@H](C)CO)S3(=O)=O)cc1
Cn1c(C(=O)c2ccccc2[N+](=O)[O-])nc2ccccc21
Cc1cccc(N2CCN(S(=O)(=O)c3cc(-c4cc(C)no4)ccc3C)CC2C)c1 (centres undefined)
C[C@@H]1CN([C@H](C)CO)S(=O)(=O)c2ccc(-c3ccccc3)cc2O[C@H]1CN(C)Cc1ccccn1
COc1ccc(-c2ccc3c(c2)[C@H]2[C@H](CCN2S(=O)(=O)c2ccc(OC)cc2)[C@@H](CO)N3)cc1
O=C(C[C@@H]1CC[C@H]2[C@@H](COC[C@H](O)CN2Cc2ccc3c(c2)OCO3)O1)Nc1ccc(-c2ccccc2)cc1 21.4% [at 2.85 µM]
COc1cc2c(-c3ccccc3)c(C)oc2cc1/C=N/NC(N)=S
Cc1ccc(/C=N/NC(=O)c2c(-c3ccccc3)noc2C)c(O)c1
CO/N=C\CC(=O)Nc1ccc(Cl)cc1Cl
CCOc1cc(/C=N/NC(=O)N/N=C/c2ccc(O)c(OCC)c2)ccc1O
COc1ccc(C2c3ccc4ccccc4c3Oc3ncn(CCCO)c(=N)c32)cc1OC (centres undefined)
CCOC(=O)c1c(NC(=O)C(=O)N/N=C/c2ccccc2O)sc2c1CCCCC2
O=c1c2ccccc2oc2cc(-c3ccc4[nH]ccc4c3)ccc12
O=C(NCCOc1ccccc1F)c1cc([N+](=O)[O-])ccc1N1CCOCC1
CCOc1ccc(C(=O)COC(=O)Cc2n[nH]c(=O)c3ccccc23)cc1
CCN1C(=O)c2cccc3c(S(=O)(=O)N(C(C)=O)c4ccc(OC(C)=O)cc4)ccc1c23
O=C1c2cccc3c(O)ccc(c23)C(=O)N1c1ccc(Cl)cc1
C/C(=N\Nc1ncnc2sc(C)c(C)c12)c1ccccn1
Cn1cccc1/C=C1\SC(=Nc2ccccc2)NC1=O
CCc1cc(-c2nnn(CCC3COCCO3)c2CC)ccc1-c1cn(Cc2ccc3ccccc3c2)nn1 (centres undefined)
COc1cc(NC(=O)c2csc(N)n2)cc(C(=O)Nc2cccc(C(F)(F)F)c2)c1
O=C(C1CCCCC1)N1CC(=O)N2[C@@H](CO)[C@H](c3ccc(C#Cc4cccc(F)c4)cc3)[C@@H]2C1
CC1=Nc2cc(C(=O)NCC3CCCO3)ccc2Sc2ccc(C)cc21 (centres undefined)
COc1ccccc1NC(=S)N(Cc1ccco1)Cc1cc2cc(C)cc(C)c2[nH]c1=O
CC(=O)O[C@H]1C(=O)[C@]2(C)[C@H]([C@H](OC(=O)c3ccccc3)[C@]3(O)C[C@H](OC(=O)[C@H](O)[C@@H](NC(=O)c4ccccc4)c4ccccc4)C(C)=C1C3(C)C)[C@]1(OC(C)=O)CO[C@@H]1C[C@@H]2O
COc1cc2c(cc1OC)C(C)N(C(=O)Nc1cc(C)cc(C)c1)CC2 (centres undefined)
C=CCN1c2ccccc2[C@]23C[C@@H](C(=O)OC)N(C(=O)c4cccs4)C2=NC(C(=O)OC)=C(C(=O)OC)[C@H]13
C[C@H]1CN([C@@H](C)CO)C(=O)Cc2cc(NC(=O)Nc3ccc(C(F)(F)F)cc3)ccc2O[C@H]1CN(C)S(=O)(=O)c1ccccc1
O=C(N/N=C\c1c(O)ccc2ccccc12)c1cncc(Br)c1
C[C@H]1CN([C@@H](C)CO)S(=O)(=O)c2ccc(C#Cc3ccc(F)cc3)cc2O[C@H]1CN(C)C(=O)NC1CCCC1
COc1ccc(OC)c(Nc2cc(C)nc3ccc(C)cc23)c1
C[C@H]1CN([C@@H](C)CO)S(=O)(=O)c2ccc(-c3ccc(C#N)cc3)cc2O[C@@H]1CN(C)Cc1ccccn1
Oc1ccc2ccccc2c1C=NNc1ccccn1
Cc1cccc(Nc2nc(N)nc(-c3oc4ccccc4c3C)n2)c1
CCOC(=O)c1ccc(Nc2sc(C(=O)c3cccc([N+](=O)[O-])c3)c(N)c2C#N)cc1
CCc1ccc(-c2nc(C(N)=O)c3[nH]c(=O)n(-c4ccccc4OC)c3n2)cc1
Nc1sc(-c2ccccc2)cc1-c1n[nH]c(=S)n1C1CCCCC1
Cc1ccc(C)c(CSc2nc3[nH]ncc3c(=O)[nH]2)c1
